Assay results: paper PMC11006913

The sequences below were run against VAX1 (Homo sapiens, UniProt Q5SQQ9 86-172) (assay: PBM; 200 nM protein, PBS). Conditions: dsDNA, one strand shown.
Chain of VAX1 (Homo sapiens, UniProt Q5SQQ9 86-172) (Q5SQQ9 86-172): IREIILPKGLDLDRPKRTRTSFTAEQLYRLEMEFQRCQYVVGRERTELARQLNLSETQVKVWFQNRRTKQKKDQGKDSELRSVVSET

Row | Sequence | binding signal
1 | AGCCGGTG | 7.24 upbm affinity estimate (log intensity, higher = more binding, comparable within an allelic series)
2 | CAGCCGTA | 7.32 upbm affinity estimate (log intensity, higher = more binding, comparable within an allelic series)
3 | ACTAAAGA | 9.49 upbm affinity estimate (log intensity, higher = more binding, comparable within an allelic series)
4 | TATAAAGA | 9.93 upbm affinity estimate (log intensity, higher = more binding, comparable within an allelic series)
5 | CGTAATGA | 12.7 upbm affinity estimate (log intensity, higher = more binding, comparable within an allelic series)
6 | ACTAACGA | 9.28 upbm affinity estimate (log intensity, higher = more binding, comparable within an allelic series)
7 | ACGCATAA | 9.35 upbm affinity estimate (log intensity, higher = more binding, comparable within an allelic series)
8 | CGCTAGCG | 7.32 upbm affinity estimate (log intensity, higher = more binding, comparable within an allelic series)
9 | AGGTAAAT | 10.4 upbm affinity estimate (log intensity, higher = more binding, comparable within an allelic series)
10 | GTCGAGCA | 7.29 upbm affinity estimate (log intensity, higher = more binding, comparable within an allelic series)
11 | GGCTAAAC | 9.05 upbm affinity estimate (log intensity, higher = more binding, comparable within an allelic series)
12 | CAGCGCAC | 7.28 upbm affinity estimate (log intensity, higher = more binding, comparable within an allelic series)
13 | CCTGCAGA | 7.26 upbm affinity estimate (log intensity, higher = more binding, comparable within an allelic series)
14 | AGATGAGC | 8.9 upbm affinity estimate (log intensity, higher = more binding, comparable within an allelic series)
15 | ATATGGAC | 9.25 upbm affinity estimate (log intensity, higher = more binding, comparable within an allelic series)
16 | CGTCATGA | 8.84 upbm affinity estimate (log intensity, higher = more binding, comparable within an allelic series)
17 | CGACTCCG | 6.81 upbm affinity estimate (log intensity, higher = more binding, comparable within an allelic series)
18 | CTTCATCA | 9.74 upbm affinity estimate (log intensity, higher = more binding, comparable within an allelic series)
19 | AGGCGGGA | 6.99 upbm affinity estimate (log intensity, higher = more binding, comparable within an allelic series)
20 | GTGATAAC | 9.19 upbm affinity estimate (log intensity, higher = more binding, comparable within an allelic series)

Row | Sequence | binding signal
21 | CGCGGCAC | 6.77 upbm affinity estimate (log intensity, higher = more binding, comparable within an allelic series)
22 | AGCCCGTG | 7.01 upbm affinity estimate (log intensity, higher = more binding, comparable within an allelic series)
23 | GGTCTCCA | 7.04 upbm affinity estimate (log intensity, higher = more binding, comparable within an allelic series)
24 | CTCCGTGC | 6.97 upbm affinity estimate (log intensity, higher = more binding, comparable within an allelic series)
25 | CGGCAAGA | 7.12 upbm affinity estimate (log intensity, higher = more binding, comparable within an allelic series)
26 | GCTCAGCC | 6.9 upbm affinity estimate (log intensity, higher = more binding, comparable within an allelic series)
27 | TTATGGAA | 9.61 upbm affinity estimate (log intensity, higher = more binding, comparable within an allelic series)
28 | AGGGTCAG | 7.22 upbm affinity estimate (log intensity, higher = more binding, comparable within an allelic series)
29 | GAGAATCC | 6.95 upbm affinity estimate (log intensity, higher = more binding, comparable within an allelic series)
30 | GCCAAGGC | 7.09 upbm affinity estimate (log intensity, higher = more binding, comparable within an allelic series)
31 | GCGGAGAC | 7.14 upbm affinity estimate (log intensity, higher = more binding, comparable within an allelic series)
32 | CCGGTGCC | 7.09 upbm affinity estimate (log intensity, higher = more binding, comparable within an allelic series)
33 | CATTACGC | 11.1 upbm affinity estimate (log intensity, higher = more binding, comparable within an allelic series)
34 | ATGATGAA | 9.52 upbm affinity estimate (log intensity, higher = more binding, comparable within an allelic series)
35 | AGCCTCCG | 6.91 upbm affinity estimate (log intensity, higher = more binding, comparable within an allelic series)
36 | CCGTGAAG | 7.1 upbm affinity estimate (log intensity, higher = more binding, comparable within an allelic series)
37 | AGGGCCCT | 7.2 upbm affinity estimate (log intensity, higher = more binding, comparable within an allelic series)
38 | CCGGCAGC | 7.15 upbm affinity estimate (log intensity, higher = more binding, comparable within an allelic series)
39 | AGTCAGGG | 7.19 upbm affinity estimate (log intensity, higher = more binding, comparable within an allelic series)

What follows are sequences tested against VAX1 (Homo sapiens, UniProt Q5SQQ9 86-172, T142I) (assay: PBM; 200 nM protein, PBS). Conditions: dsDNA, one strand shown.
Chain of VAX1 (Homo sapiens, UniProt Q5SQQ9 86-172, T142I) (Q5SQQ9 86-172 T142I): as the sequence (Q5SQQ9 86-172) above, with T57I counted along it

Row | Sequence | binding signal
40 | AGCCGGTG | 7.45 upbm affinity estimate (log intensity, higher = more binding, comparable within an allelic series)
41 | CAGCCGTA | 7.28 upbm affinity estimate (log intensity, higher = more binding, comparable within an allelic series)
42 | ACTAAAGA | 9.21 upbm affinity estimate (log intensity, higher = more binding, comparable within an allelic series)
43 | TATAAAGA | 9.32 upbm affinity estimate (log intensity, higher = more binding, comparable within an allelic series)
44 | CGTAATGA | 12.2 upbm affinity estimate (log intensity, higher = more binding, comparable within an allelic series)
45 | ACTAACGA | 8.88 upbm affinity estimate (log intensity, higher = more binding, comparable within an allelic series)
46 | ACGCATAA | 8.83 upbm affinity estimate (log intensity, higher = more binding, comparable within an allelic series)
47 | CGCTAGCG | 7.37 upbm affinity estimate (log intensity, higher = more binding, comparable within an allelic series)
48 | AGGTAAAT | 10.2 upbm affinity estimate (log intensity, higher = more binding, comparable within an allelic series)
49 | GTCGAGCA | 7.31 upbm affinity estimate (log intensity, higher = more binding, comparable within an allelic series)
50 | CAGCGCAC | 7.22 upbm affinity estimate (log intensity, higher = more binding, comparable within an allelic series)
51 | CCTGCAGA | 7.33 upbm affinity estimate (log intensity, higher = more binding, comparable within an allelic series)
52 | ATATGGAC | 8.78 upbm affinity estimate (log intensity, higher = more binding, comparable within an allelic series)
53 | CGTCATGA | 8.58 upbm affinity estimate (log intensity, higher = more binding, comparable within an allelic series)
54 | CGACTCCG | 7.11 upbm affinity estimate (log intensity, higher = more binding, comparable within an allelic series)
55 | CTTCATCA | 9.33 upbm affinity estimate (log intensity, higher = more binding, comparable within an allelic series)
56 | AGGCGGGA | 7.2 upbm affinity estimate (log intensity, higher = more binding, comparable within an allelic series)
57 | GTGATAAC | 8.78 upbm affinity estimate (log intensity, higher = more binding, comparable within an allelic series)
58 | CGCGGCAC | 7.02 upbm affinity estimate (log intensity, higher = more binding, comparable within an allelic series)

Row | Sequence | binding signal
59 | AGCCCGTG | 7.09 upbm affinity estimate (log intensity, higher = more binding, comparable within an allelic series)
60 | GGTCTCCA | 7.37 upbm affinity estimate (log intensity, higher = more binding, comparable within an allelic series)
61 | CTCCGTGC | 7.18 upbm affinity estimate (log intensity, higher = more binding, comparable within an allelic series)
62 | CGGCAAGA | 7.22 upbm affinity estimate (log intensity, higher = more binding, comparable within an allelic series)
63 | GCTCAGCC | 6.99 upbm affinity estimate (log intensity, higher = more binding, comparable within an allelic series)
64 | TTATGGAA | 9.32 upbm affinity estimate (log intensity, higher = more binding, comparable within an allelic series)
65 | AGGGTCAG | 7.35 upbm affinity estimate (log intensity, higher = more binding, comparable within an allelic series)
66 | GAGAATCC | 7.22 upbm affinity estimate (log intensity, higher = more binding, comparable within an allelic series)
67 | GCCAAGGC | 7.33 upbm affinity estimate (log intensity, higher = more binding, comparable within an allelic series)
68 | GCGGAGAC | 7.32 upbm affinity estimate (log intensity, higher = more binding, comparable within an allelic series)
69 | CCGGTGCC | 7.25 upbm affinity estimate (log intensity, higher = more binding, comparable within an allelic series)
70 | CATTACGC | 10.6 upbm affinity estimate (log intensity, higher = more binding, comparable within an allelic series)
71 | ATGATGAA | 9.3 upbm affinity estimate (log intensity, higher = more binding, comparable within an allelic series)
72 | AGCCTCCG | 7 upbm affinity estimate (log intensity, higher = more binding, comparable within an allelic series)
73 | CCGTGAAG | 7.21 upbm affinity estimate (log intensity, higher = more binding, comparable within an allelic series)
74 | AGGGCCCT | 7.19 upbm affinity estimate (log intensity, higher = more binding, comparable within an allelic series)
75 | CCGGCAGC | 7.15 upbm affinity estimate (log intensity, higher = more binding, comparable within an allelic series)
76 | AGTCAGGG | 7.36 upbm affinity estimate (log intensity, higher = more binding, comparable within an allelic series)

These sequences were tested against VAX1 (Homo sapiens, UniProt Q5SQQ9 86-172, K157R) (assay: PBM; 200 nM protein, PBS). Conditions: dsDNA, one strand shown.
Chain of VAX1 (Homo sapiens, UniProt Q5SQQ9 86-172, K157R) (Q5SQQ9 86-172 K157R): as the sequence (Q5SQQ9 86-172) above, with K72R counted along it

Row | Sequence | binding signal
77 | AGCCGGTG | 7.26 upbm affinity estimate (log intensity, higher = more binding, comparable within an allelic series)
78 | CAGCCGTA | 7.24 upbm affinity estimate (log intensity, higher = more binding, comparable within an allelic series)
79 | ACTAAAGA | 9.23 upbm affinity estimate (log intensity, higher = more binding, comparable within an allelic series)
80 | TATAAAGA | 9.28 upbm affinity estimate (log intensity, higher = more binding, comparable within an allelic series)
81 | CGTAATGA | 12.2 upbm affinity estimate (log intensity, higher = more binding, comparable within an allelic series)
82 | ACTAACGA | 9.23 upbm affinity estimate (log intensity, higher = more binding, comparable within an allelic series)
83 | ACGCATAA | 8.87 upbm affinity estimate (log intensity, higher = more binding, comparable within an allelic series)
84 | CGCTAGCG | 7.28 upbm affinity estimate (log intensity, higher = more binding, comparable within an allelic series)
85 | AGGTAAAT | 10.2 upbm affinity estimate (log intensity, higher = more binding, comparable within an allelic series)
86 | GTCGAGCA | 7.41 upbm affinity estimate (log intensity, higher = more binding, comparable within an allelic series)
87 | GGCTAAAC | 8.95 upbm affinity estimate (log intensity, higher = more binding, comparable within an allelic series)
88 | CAGCGCAC | 7.26 upbm affinity estimate (log intensity, higher = more binding, comparable within an allelic series)
89 | CCTGCAGA | 7.23 upbm affinity estimate (log intensity, higher = more binding, comparable within an allelic series)
90 | AGATGAGC | 8.88 upbm affinity estimate (log intensity, higher = more binding, comparable within an allelic series)
91 | ATATGGAC | 8.81 upbm affinity estimate (log intensity, higher = more binding, comparable within an allelic series)
92 | CGTCATGA | 8.62 upbm affinity estimate (log intensity, higher = more binding, comparable within an allelic series)
93 | CGACTCCG | 7.09 upbm affinity estimate (log intensity, higher = more binding, comparable within an allelic series)
94 | CTTCATCA | 9.51 upbm affinity estimate (log intensity, higher = more binding, comparable within an allelic series)
95 | AGGCGGGA | 7.24 upbm affinity estimate (log intensity, higher = more binding, comparable within an allelic series)
96 | GTGATAAC | 8.95 upbm affinity estimate (log intensity, higher = more binding, comparable within an allelic series)

Row | Sequence | binding signal
97 | CGCGGCAC | 7.21 upbm affinity estimate (log intensity, higher = more binding, comparable within an allelic series)
98 | AGCCCGTG | 7.28 upbm affinity estimate (log intensity, higher = more binding, comparable within an allelic series)
99 | GGTCTCCA | 7.2 upbm affinity estimate (log intensity, higher = more binding, comparable within an allelic series)
100 | CTCCGTGC | 6.81 upbm affinity estimate (log intensity, higher = more binding, comparable within an allelic series)
101 | CGGCAAGA | 7.11 upbm affinity estimate (log intensity, higher = more binding, comparable within an allelic series)
102 | GCTCAGCC | 6.88 upbm affinity estimate (log intensity, higher = more binding, comparable within an allelic series)
103 | TTATGGAA | 9.34 upbm affinity estimate (log intensity, higher = more binding, comparable within an allelic series)
104 | AGGGTCAG | 7.25 upbm affinity estimate (log intensity, higher = more binding, comparable within an allelic series)
105 | GAGAATCC | 7.13 upbm affinity estimate (log intensity, higher = more binding, comparable within an allelic series)
106 | GCCAAGGC | 6.97 upbm affinity estimate (log intensity, higher = more binding, comparable within an allelic series)
107 | GCGGAGAC | 7.29 upbm affinity estimate (log intensity, higher = more binding, comparable within an allelic series)
108 | CCGGTGCC | 7.13 upbm affinity estimate (log intensity, higher = more binding, comparable within an allelic series)
109 | CATTACGC | 10.7 upbm affinity estimate (log intensity, higher = more binding, comparable within an allelic series)
110 | ATGATGAA | 9.22 upbm affinity estimate (log intensity, higher = more binding, comparable within an allelic series)
111 | AGCCTCCG | 6.91 upbm affinity estimate (log intensity, higher = more binding, comparable within an allelic series)
112 | CCGTGAAG | 7.02 upbm affinity estimate (log intensity, higher = more binding, comparable within an allelic series)
113 | AGGGCCCT | 7.36 upbm affinity estimate (log intensity, higher = more binding, comparable within an allelic series)
114 | CCGGCAGC | 7.17 upbm affinity estimate (log intensity, higher = more binding, comparable within an allelic series)
115 | AGTCAGGG | 7.15 upbm affinity estimate (log intensity, higher = more binding, comparable within an allelic series)
